The list is not random: actives were taken first. Their share in the collection is about 4.7%.
Mtb FBA inh: inhibitors of M. tuberculosis fructose-bisphosphate aldolase | P9WQA3 | purified M. tuberculosis FBA, fluorescence read-out | inhibition, % at 1 µM | 360,000 tested, 2.3% active | AID 588726; in the data active means inhibition above about 27%;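 further: 0% = vehicle and 100% = reference inhibitor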
Target sequence (P9WQA3 whole entry, looked up): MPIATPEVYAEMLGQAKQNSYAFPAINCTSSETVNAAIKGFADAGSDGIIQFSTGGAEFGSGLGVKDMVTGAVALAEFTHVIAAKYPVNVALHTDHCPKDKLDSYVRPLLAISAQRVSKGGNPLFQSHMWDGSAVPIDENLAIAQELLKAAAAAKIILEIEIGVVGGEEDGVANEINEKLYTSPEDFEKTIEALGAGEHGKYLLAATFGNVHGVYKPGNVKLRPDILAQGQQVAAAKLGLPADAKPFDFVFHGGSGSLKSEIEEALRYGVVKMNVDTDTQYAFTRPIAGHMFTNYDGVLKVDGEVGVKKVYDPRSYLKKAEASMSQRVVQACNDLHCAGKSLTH
3CLpro inhibitor: SARS-CoV 3CLpro protease inhibition | P0C6X7 | inhibition, % at 6 µM | AID 1706 | 290,000 tested, 0.14% active | recombinant SARS-CoV 3CLpro, quenched FRET peptide cleavage; in the data active means inhibition above about 12%
GDH-TPI counter: GDH-TPI coupled enzyme inhibition counter-screen; inhibition, % at 4.8 µM; GDH-TPI coupled enzyme counterscreen, NADH absorbance; AID 588335; 360,000 tested, 1.2% active;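 further: 0% = DMSO wells and 100% = wells lacking the enzyme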
CCHF vOTU inh-1: blocks the CCHF virus ovarian tumor domain protease. CCHFV vOTU protease, Pep-AMC fluorescence. inhibition, % at 11.5 µM. 370,000 tested, 0.55% active; further: 0% = vehicle wells with enzyme and 100% = no enzyme wells
RecA intein inh: inhibitors of M. tuberculosis RecA intein splicing. inhibition, % (concentration not given with the values). cell-free RecA intein splicing, fluorescence. P9WHJ3. 290,000 tested, 0.75% active. AID 2221; in the data active means inhibition above about 30%;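 further: 0% = vehicle wells and 100% = reference inhibitor control wells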
DUSP3 inh: blocks human VHR1 dual specificity phosphatase; AID 1654; 290,000 tested, 0.52% active; inhibition, % at 13.3 µM; recombinant VHR phosphatase, pNPP absorbance; in the data active means inhibition above about 50%
Target sequence (P51452 whole entry, looked up): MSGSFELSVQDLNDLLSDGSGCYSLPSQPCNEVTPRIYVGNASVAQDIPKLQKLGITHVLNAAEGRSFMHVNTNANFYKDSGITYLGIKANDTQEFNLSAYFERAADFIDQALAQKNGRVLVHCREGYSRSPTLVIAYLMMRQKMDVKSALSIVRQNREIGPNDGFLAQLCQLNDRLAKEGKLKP
CCHF vOTU inh-2: confirmation of CCHF virus vOTU protease inhibitors | shares compounds with CCHF vOTU inh-1 | Recombinant CCHFV vOTU, Pep-AMC fluorescence | inhibition, % at 11.5 µM | 1,900 tested, 17% active | AID 686976
Starred values were filed as active, the others as inactive; · = no result shown. Unless noted, no stated cut-off is given here; in the data, active means inhibition above about 30%; inactive means the rest.

SMILES	Mtb FBA inh	3CLpro inhibitor	GDH-TPI counter	CCHF vOTU inh-1	RecA intein inh	DUSP3 inh	CCHF vOTU inh-2
CC(C)C[C@H](NC(=O)c1[nH]cnc1C(=O)N[C@@H](C)C(=O)OCc1ccccc1)C(=O)OC(C)(C)C	2	6	6	30*	2	-10	15
Cc1ccc(S(=O)(=O)NC(=O)Cn2nnc(-c3ccccc3)c2COc2ccc3ccccc3c2)cc1	2	·	4	34*	·	·	2
COC(=O)[C@]12C[C@H](CC(=O)NCCCN3CCCC3=O)C(=O)N(CCc3ccc(OC)c(OC)c3)C1=C[C@H](C(C)(C)C)O[C@@H]2C	·	·	·	7	·	·	·
COc1ccc(N(C)S(=O)(=O)c2cccc(C(=O)Nc3nc(C)c(C(C)=O)s3)c2)cc1	3	·	16	35*	·	·	0
CC(=O)NC(c1cccc(F)c1)c1nc(/C=C/c2ccccc2)cs1 (configuration not stated)	0	·	10	26	·	·	·
CCN(Cc1cc(=O)n2ccsc2n1)c1cccc2ccccc12	2	-1	5	54*	1	-5	-4
COc1ccc(C(=O)CC(=O)C(=O)NCCc2cccc(C)c2)cc1	-1	0	27	31*	7	-4	-5
O=C(COc1ccc2ccccc2c1)Nc1cccc(C(=O)Nc2ccccc2C(=O)O)c1	3	4	-1	34*	6	-4	24
O=C1C(=C(I)I)c2ccccc2-c2ccccc21	6	·	9	95*	·	·	55*
Cc1ccc2c(c1)-c1nc3ccccc3cc1C2=NC1CCCCC1	4	-1	7	4	·	4	·
CN(CC(=O)Nc1ccc(F)cc1)C(=O)COC(=O)c1cccc(N(C)C)c1	-3	·	11	11	·	·	·
CCC(=O)N(CCC(c1ccccc1)c1ccco1)Cc1cccs1 (configuration not stated)	2	-1	11	34*	16	16	-10
C=CCn1c(-c2ccc(OC)cc2)nc2ccccc21	9	1	-9	2	3	2	·
COC(=O)C1=C(C)N(Cc2ccc(C(F)(F)F)cc2)C(=NCc2ccccc2)NC1c1cccc(Cl)c1 (configuration not stated)	·	·	·	19	·	·	·
CCCCCCN1C[C@H](n2cc(-c3ccc(F)cc3)nn2)[C@@H](O)C[C@@H]1c1ccccc1	-1	·	-1	19	·	·	·
CCCn1nc(NS(=O)(=O)c2cccc3nonc23)c2cc3cccc(C)c3nc21	-1	12	10	42*	11	15	15
CCN(CC)S(=O)(=O)c1cccc(C(=O)Nc2nnc(C)s2)c1	-1	0	3	31*	2	4	-5
Nc1ccc(F)c(CN2CCN(c3ncc(Cc4ccccc4)cn3)CC2)c1	·	·	·	20	·	·	·
O=c1[nH]n2c(=O)c3c([nH]c2c1N=Nc1cccc(C(F)(F)F)c1)CCCC3	-17	4	10	44*	12	-10	13
CN(C)CCCNc1oc(/C=C/c2ccccc2)nc1C#N	4	-6	15	-9	-33	-12	·
Cc1nc2c(C(=O)NCCC(C)C)c[nH]n2c(=O)c1Cc1ccccc1F	16	-3	10	41*	5	28	12
CC(C)(C)NCCC(O)c1cc(C(F)(F)F)nc2c(C(F)(F)F)cccc12 (configuration not stated)	0	·	0	30*	·	·	-18
CN1CCN(S(=O)(=O)c2cccc(C(=O)N(Cc3nnc(-c4ccc(Cl)cc4)o3)C3CC3)c2)CC1	-1	·	6	34*	0	·	-13
CCCCCn1nnnc1C1(C)CCC(=O)N1Cc1ccco1 (configuration not stated)	·	·	·	3	·	·	·
Cc1ccccc1NC(=O)CN1C(=O)CCSc2ccccc21	·	·	·	-4	·	·	·
SMILES	Mtb FBA inh	3CLpro inhibitor	GDH-TPI counter	CCHF vOTU inh-1	RecA intein inh	DUSP3 inh	CCHF vOTU inh-2
COc1cc(Cl)c(C)cc1NC(=O)CNC(C)c1ccccc1OC (configuration not stated)	2	3	1	6	12	43	·
O=C(Cn1cnc2c(OCc3ccccc3)ncnc21)NCCCN1CCCC1=O	0	·	5	30*	·	·	3
O=C(O)c1cccc(NC(=S)N/N=C/c2ccccc2OCc2ccc(Br)cc2)c1	-5	5	17	30*	16	10	12
COC(=O)[C@]12C[C@H](CC(=O)N3CCN(C(=O)c4ccco4)CC3)C(=O)N(CCC3=CCCCC3)C1=C[C@H](COCc1ccccc1)O[C@@H]2C	·	·	·	6	·	·	·
CCc1cccc(OCC(=O)Nc2ccc(C(=O)O)cc2NC(=O)COc2cccc(CC)c2)c1	-1	12	-8	33*	5	-4	5
Nn1cnnc1N/N=C/c1cccc(Cl)c1Cl	2	-1	23	61*	-1	-2	-1
CCc1nnc(NS(=O)(=O)c2ccc(NC(=O)c3ccccc3)cc2)s1	8	-7	-11	17	-2	-7	·
C=CCn1c(N)c(C(=O)Nc2ccccc2)c2nc3ccccc3nc21	10	-1	5	10	17	6	·
CSCCC(NC(=O)c1ccco1)C(=O)NCC(C)(C)N1CCOCC1 (configuration not stated)	3	·	-4	-11	·	·	·
O=C(Nc1ccccc1)OCCc1ccccn1	-1	·	4	1	·	·	·
COC(=O)c1sc(N2C(=O)C(O)=C(C(=O)c3ccc(C)o3)C2c2ccc([N+](=O)[O-])cc2)nc1C (configuration not stated)	-1	4	-2	31*	1	-7	-1
O=C(C1CCC1)N1CCc2cc(S(=O)(=O)N3CCN(c4ccccc4F)CC3)ccc21	·	·	·	1	·	·	·
COc1cc(/C=N/NC(=O)c2ccncc2)ccc1OC(=O)c1cc(OC)c(OC)c(OC)c1	-3	-3	7	-1	-1	26	·
NS(=O)(=O)c1cccc(NC(=O)/C=C/c2cccs2)c1	-2	-3	18	-4	18	13	·
CC(=O)Nc1cc(-c2ccccc2N(C)C)cn2c(-c3cccc(C(F)(F)F)c3)cnc12	6	·	8	34*	·	·	-2
O=C1Cc2ccccc2C(=O)N1Cc1cccc(Cl)c1	0	3	-9	64*	1	11	54*
Cc1ccc(CN2C(=O)N/C(=C\c3ccc(-c4ccc(C(=O)O)cc4C)o3)C2=O)cc1	10	-1	19	-11	·	31	·
COc1ccc(C(CNC(=O)c2ccc(NS(=O)(=O)c3ccc4c(c3)OCCO4)cc2)N(C)C)cc1 (configuration not stated)	4	·	6	-4	-2	·	·
O=CNc1cc(-c2ccsc2)cn2c(-c3ccccc3)cnc12	-1	·	8	0	·	·	·
C#CCNC(=O)C[C@@H]1C[C@@]2(C(=O)OCC)CCCC=C2N(CCCCCCCC)C1=O	·	·	·	31*	·	·	15
COc1cc(CNCc2ccccc2)c(Br)cc1OC1CCCC1	-1	-1	6	31*	1	19	-11
COc1nccnc1NS(=O)(=O)c1ccc(NC(=S)NC(=O)/C=C/c2ccc(F)cc2)cc1	1	-3	23	38*	1	-3	-14

Assay outcomes: PubChem BioAssay, several laboratories
